Screening data as filed in PubChem.
CYP2C19 activ = cytochrome P450 2C19 (human) activation; recombinant CYP2C19, luciferin-H EGE luminescence; hits give high values; 0 = fully inhibited enzyme, 1 = untreated enzyme; activation factor at 5 µM; 96,000 tested, under 10 active;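 active = activation factor of at least 2 at 5 µM in the primary screen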;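 also: 0 = wells with 2.5 mM tranylcypromine and 1 = vehicle-only wells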
Target sequence (P33261 whole entry, looked up): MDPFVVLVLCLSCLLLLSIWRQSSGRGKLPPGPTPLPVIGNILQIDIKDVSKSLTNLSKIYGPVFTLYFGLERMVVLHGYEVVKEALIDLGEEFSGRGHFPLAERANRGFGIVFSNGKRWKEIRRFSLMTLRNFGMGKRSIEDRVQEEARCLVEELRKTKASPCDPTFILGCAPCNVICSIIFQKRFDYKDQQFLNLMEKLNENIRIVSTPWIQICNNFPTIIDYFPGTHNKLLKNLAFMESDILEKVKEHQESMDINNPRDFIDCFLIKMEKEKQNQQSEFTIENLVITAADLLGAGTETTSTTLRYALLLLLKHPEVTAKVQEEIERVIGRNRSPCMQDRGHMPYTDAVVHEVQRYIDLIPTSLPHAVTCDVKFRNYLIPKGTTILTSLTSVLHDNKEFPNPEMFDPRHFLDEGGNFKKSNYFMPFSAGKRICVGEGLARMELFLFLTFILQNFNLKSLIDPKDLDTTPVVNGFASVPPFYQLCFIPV
CYP2C9 activ = CYP2C9 (human) activation. recombinant CYP2C9, luciferin-H conversion, luminescence; hits give high values; factor 1 = untreated enzyme, 0 = blocked. activation factor at 5 µM. AID 1024. actives 1.4% (n = 96,000);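 active = activation factor of 2 or more for CYP2C9 at a 5 µM dose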;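 also: 0 = sulfaphenazole-blocked wells and 1 = vehicle-only wells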
CYP2C9 inh = human CYP2C9 inhibition; actives 20% (n = 96,000); P11712; CYP2C9 Supersomes, luciferin-H conversion, luminescence; inhibition, % at 5 µM;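 active = blocking of liver enzyme CYP2C9 beyond about 50% at 5 µM, limit read from the data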
Cav32 inh = human Cav3.2 channel inhibition, primary screen; O95180; Cav3.2-expressing cells, Fluo-4 calcium fluorescence FDSS; hits give low values; B-score at 10 µM; actives 4% (n = 100,000);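 active = single-dose well whose peak fluorescence ratio is a statistical outlier from its plate by either plate-standardised score or position-corrected B-score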
CYP2C19 inhib = human CYP2C19 inhibition | inhibition, % at 5 µM | actives 21% (n = 96,000) | P33261 | CYP2C19 Supersomes, luciferin-H EGE luminescence, 30 min;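 active = CYP2C19 inhibition above a set limit at 5 µM in the primary screen, cut at about 50% in these data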;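 also: plate controls were negative control wells for no effect and 2.5 mM tranylcypromine positive control for full effect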
Starred values were filed as active, the others as inactive; x = no result shown. Hits are enriched below; roughly 27% of the tested compounds scored in any of these assays.

SMILES	CYP2C19 activ	CYP2C9 activ	CYP2C9 inh	Cav32 inh	CYP2C19 inhib
CCNc1nc(-c2ccc(Cl)cc2)cs1	0.7	1	0	-0.98	35
CCOC(=O)c1[nH]c2cc3c(cc2c1NC(=O)CN1CCC2(CC1)OCCO2)OCO3	0.8	1.1	-11	0.73	22
COC(=O)NCc1ccc(CNC(=O)OC)cc1	1	1	0	-0.17	4
CCOC(=O)N1CCN(c2cc(C)c(C(C)=O)cc2F)CC1	0.7	0.9	9	0.25	29
Cc1ccc2nc(SCC(=O)Nc3cccc([N+](=O)[O-])c3)[nH]c2c1	0.5	0.1	90*	-2.9	46
O=S(=O)(c1ccc(F)cc1)N1CCC(O)(c2ccc3c(c2)OCO3)CC1	0.3	0.9	8	0.0035	71*
COC(=O)c1c(-c2ccc(OC)c(OC)c2)csc1N	0.4	0.5	46	-1.5	60*
Cc1ccc(C2=N/C(=C/c3cccs3)C(=O)N2Nc2ccccc2)cc1	1	0.9	12	-0.56	-3
CC1CCc2cc(F)ccc2N1C(=O)CCC(=O)O (stereo not given)	1	1	-3	0.091	-2
COc1ccc2cc(CN(CC3CCCO3)S(=O)(=O)c3ccc(C(C)=O)cc3)c(=O)[nH]c2c1 (stereo not given)	0.6	0.4	60*	0.51	35
CC(C)(C)N(Cc1ccccc1)C(=O)CSc1nc2ccccc2c(=O)[nH]1	0.3	0.2	82*	-1.4	66*
Cc1csc2ncc(C(=O)NCCc3ccccc3)c(=O)n12	0.5	1.2	-17	0.94	54*
CCOc1ccc(C(CCc2ccccc2)NC(=O)c2ccccc2OC)cc1OCC (stereo not given)	0.4	0.2	85*	-1.5	64*
COc1ccccc1CNC(=O)C1CCCN1S(=O)(=O)c1cccc2cccnc12 (stereo not given)	0.2	0.9	11	1.2	83*
CCN(CC)S(=O)(=O)c1cccc(-c2nnc(SC(C)C(=O)NCCC3=CCCCC3)o2)c1 (stereo not given)	x	x	x	-2.9*	x
C=CCNC(=O)COc1ccc(Br)cc1Cl	0.1	0.6	43	-0.27	93*
CCCn1nc(NC(=O)c2cccs2)c2cc3ccccc3nc21	0.7	0.5	48	-1.6	26
Cc1ccccc1NC1=C(Cl)C(=O)OC1OC(C)C (stereo not given)	0	0.7	30	0.23	96*
Cn1nc(-c2ccc(N3CCOCC3)c(NS(=O)(=O)c3ccc(Cl)cc3)c2)c2ccccc2c1=O	0.1	0.2	84*	2.2	86*
COc1ccccc1NC(=O)C/C(N)=N/O	1	1.1	-8	-0.088	4
COCCn1c(=NC(=O)CSCC(=O)NC2CCCCC2)sc2cc(OC)ccc21	0.2	0.4	57*	-0.41	82*
CC(C)Cn1c(N)c(C(=O)COC(=O)c2ccc3ccccc3n2)c(=O)n(C)c1=O	x	x	x	1.5	x
CCn1c2ccccc2c2cc(C3C(C#N)=C(N)OC4=C3C(=O)CC(C)(C)C4)ccc21 (stereo not given)	1	0.4	57*	x	2
Cc1nnc(SCC(=O)NCc2cccs2)n1-c1ccccc1	0.5	0.7	26	-0.17	47
COc1ccc(NC(=O)c2ccccc2Cl)cc1NC(=O)CN1CCOCC1	0.8	0.9	10	0.06	17
SMILES	CYP2C19 activ	CYP2C9 activ	CYP2C9 inh	Cav32 inh	CYP2C19 inhib
O=C(c1ccc(-c2ccccc2)cc1)N1CCN(Cc2ccccn2)CC1	1	1.1	-9	-0.94	-4
Cc1ccc(C)n1-c1nc(=S)[nH][nH]1	0.2	0.1	88*	-1.9	76*
CON(C)c1nc(OCCNC(=O)OCc2ccc(Cl)cc2Cl)nc(N(C)C)n1	0.6	0.4	63*	-0.55	36
Cc1ccc(C(=O)CSc2ncnc3sc4c(c23)CCC(C)C4)cc1 (stereo not given)	x	x	x	-3.1	x
C/C(N)=C(/C#N)C(=O)COC(=O)CC12CC3CC(CC(C3)C1)C2	0.2	0.2	81*	-2.3	78*
CCc1ccc(NC(=O)CSc2nc3n[nH]c(C)c3c(=N)n2-c2cccc(OC)c2)cc1	x	x	x	-3.3	x
Cc1ccc(/C=N/NC(=O)c2csc3c2CCCC3)cc1	0.9	1.4	-41	-4.9*	7
COc1cccc(C2(O)CCN(C(=O)C3CCC3)CC2)c1	0.4	0.5	47	0.15	64*
CN(C(=O)c1ccc2c(=O)n3c(nc2c1)CCCCC3)c1ccccc1	x	x	x	0.58	x
COCCNC(=O)CN(c1ccc(C)cc1)S(=O)(=O)c1ccc(SC)cc1	0	0.2	77*	1.2	98*
O=C(CNC(=O)c1cccs1)OCC(=O)c1ccc2ccccc2c1	0.9	0.9	8	0.59	7
CC(C)(C)C(=O)Nc1nc(C2CCCN2S(=O)(=O)c2ccc(Cl)cc2)cs1 (stereo not given)	0	0	100*	-4*	100*
COc1ccc(NC(=O)CSc2nnc(Cc3cccn3C)n2-c2ccc(F)cc2)cc1OC	1.1	0.9	8	-1.7	-10
Cc1ccc(CS(=O)(=O)c2ccccc2-c2nnc(-c3ccc(Cl)cc3)o2)cc1	0.6	0.1	91*	x	44
CCOC(=O)c1ccc(NC(=O)c2nc[nH]c2C(=O)N[C@@H](CC(C)C)C(=O)OCc2ccccc2)cc1	x	x	x	-0.12	x
CCCc1nc(N)c(C#N)c(-c2ccco2)c1CC	0.4	0.5	50*	-1.6	59*
Cc1ccc(S(=O)(=O)N2CCN(c3ncnc4c3cnn4-c3ccccc3)CC2)cc1	1.1	1.2	-17	0.06	-12
CS(=O)(=O)N(CC(=O)N1CCN(c2ccccc2)CC1)c1ccc(Cl)c(C(F)(F)F)c1	0	1.8	-83	-5.3*	96*
Cn1c(SCc2ccc(Br)cc2)nnc1-c1cccs1	0	0.2	76*	-0.74	97*
Cc1csc(NC(=O)CSCC(=O)Nc2ccccc2)n1	0.5	0.4	57*	0.029	50
Cc1ccc(C(=O)c2c(NC(=O)c3cccnc3)sc3c2CCCC3)cc1	0.8	0.8	15	-2.9	24
CCOC(=O)c1ccc(NC(=O)c2nc[nH]c2C(=O)N[C@H](C)c2ccccc2)cc1	x	x	x	0.075	x
Cc1cccc(NC(=O)c2ccccc2OCC(=O)c2ccccc2)c1	0.4	0.3	73*	0.42	58*
Cc1cc(-c2c(C)[nH]n(-c3ccc(Cl)cc3)c2=O)n(-c2ccccc2)n1	0.9	0.1	91*	-0.0033	8
CC(=O)N1CCC(O)(c2cccc(C(F)(F)F)c2)CC1	0.7	0.9	10	1.4	28
CCOc1cc(C)nc(N2CCN(C3CCCCC3)CC2)n1	0.4	0.6	42	0.12	62*
